Measured values: PubChem BioAssay AID1159580 (chemical genetic matrix, 2015)
Several values for one entry are separate records, joined by “and”; a condition that tells them apart may be missing. Equal entries are not always repeated. Screen size: about 5,500 compounds; about 2,000 (36%) were called active. Inconclusive results (about 18%) are left out. Rule as the data show it: active = normalized growth mostly below about 0.91 (no sharp cut-off); inconclusive = no clear call, values can overlap the other calls; inactive = mostly above about 0.92. The list shows a part of the results.

Test: chemical genetic growth profiling, strain panel (AID 1159580);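 also: tested at 20 µM; growth read once vehicle control cultures reached saturation at 30 °C; 1 = growth at the plate median or of vehicle wells; lower values mean less growth of the strain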
Settings: S. cerevisiae deletion strains, growth OD

Measured: normalized growth

CC(=O)OCC(=O)[C@@]1(O)CCC2C3CCC4=CC(=O)CC[C@]4(C)C3[C@@H](O)C[C@@]21C (stereo partly drawn)
inactive: locus YAL013W, strain DEP1, active compounds read low 1.01 | locus YAL021C, strain ccr4, active compounds read low 1.03 | locus YAL026C, strain drs2, active compounds read low 1.02 | locus YAL030W, strain snc1, active compounds read low 1.04 | locus YBL061C, strain skt5, active compounds read low 1.03 | locus YBR009C, strain hhf1, active compounds read low 0.99 | locus YBR021W, strain FUR4, active compounds read low 0.999 | locus YBR023C, strain chs3, active compounds read low 1.02 | locus YBR171W, strain sec66, active compounds read low 1.04 | locus YBR229C, strain ROT2, active compounds read low 1 | locus YBR231C, strain swc5, active compounds read low 0.999 | locus YBR279W, strain paf1, active compounds read low 1.01 | locus YCL011C, strain gbp2, active compounds read low 1.01 | locus YCL016C, strain dcc1, active compounds read low 1.04 | locus YCL029C, strain bik1, active compounds read low 1 | locus YCL069W, strain vba3, active compounds read low 1 | locus YCR088W, strain abp1, active compounds read low 1.02 | locus YDL005C, strain med2, active compounds read low 1.01 | locus YDL035C, strain GPR1, active compounds read low 1.01 | locus YDL040C, strain nat1, active compounds read low 1.01 | locus YDL074C, strain BRE1, active compounds read low 1.01 | locus YDL101C, strain DUN1, active compounds read low 1.01 | locus YDL134C, strain PPH21, active compounds read low 1.01 | locus YDL185W, strain tfp1, active compounds read low 1.01 | locus YDL192W, strain arf1, active compounds read low 1 | locus YDR001C, strain nth1, active compounds read low 1.01 | locus YDR069C, strain doa4, active compounds read low 1.04 | locus YDR101C, strain arx1, active compounds read low 0.994 | locus YDR137W, strain rgp1, active compounds read low 1.05 | locus YDR150W, strain NUM1, active compounds read low 1.01 | locus YDR159W, strain sac3, active compounds read low 0.997 | locus YDR162C, strain NBP2, active compounds read low 1.01 | locus YDR195W, strain ref2 1.02 | locus YDR297W, strain sur2, active compounds read low 0.997 | locus YDR318W, strain mcm21, active compounds read low 0.998 | locus YDR334W, strain swr1, active compounds read low 1.01 | locus YDR335W, strain msn5, active compounds read low 1.02 | locus YDR388W, active compounds read low 1 | locus YDR392W, strain spt3, active compounds read low 1.04 | locus YDR502C, strain sam2, active compounds read low 0.996 | locus YEL003W, strain gim4, active compounds read low 1.01 | locus YEL037C, strain rad23, active compounds read low 1.02 | locus YEL061C, strain CIN8 (second series), active compounds read low 1.01 | locus YEL061C, strain CIN8, active compounds read low 1.01 | locus YER015W, strain faa2, active compounds read low 1.01 | locus YER016W, strain bim1, active compounds read low 1.05 | locus YER110C, active compounds read low 0.998 | locus YER111C, strain swi4, active compounds read low 1.01 | locus YER155C, strain BEM2 (second series), active compounds read low 1.02 | locus YER155C, strain BEM2, active compounds read low 1.01 | locus YER167W, strain BCK2, active compounds read low 1.01 | locus YFR010W, strain ubp6, active compounds read low 0.984 | locus YGL078C, strain dbp3, active compounds read low 0.99 | locus YGL086W, strain mad1, active compounds read low 1.01 | locus YGL167C, strain pmr1, active compounds read low 1.02 | locus YGL173C, strain kem1, active compounds read low 1.02 | locus YGL227W, strain vid30, active compounds read low 1.01 | locus YGL240W, strain doc1, active compounds read low 1 | locus YGL248W, strain PDE1, active compounds read low 1 | locus YGL253W, strain hxk2, active compounds read low 1.02 | locus YGR135W, strain pre9, active compounds read low 0.986 | locus YGR252W, strain gcn5, active compounds read low 0.947 | locus YHR013C, strain ard1, active compounds read low 1.04 | locus YHR027C, strain rpn1, active compounds read low 1.03 | locus YHR030C, strain SLT2, active compounds read low 1.01 and 0.978 | locus YHR079C, strain IRE1 (second series), active compounds read low 1 | locus YHR079C, strain IRE1, active compounds read low 0.976 | locus YHR094C, strain hxt1, active compounds read low 0.995 | locus YHR129C, strain ARP1, active compounds read low 1.01 | locus YHR142W, strain chs7, active compounds read low 1.03 | locus YHR200W, strain rpn10, active compounds read low 1 | locus YIL066C, strain RNR3, active compounds read low 1.01 | locus YIL073C, strain SPO22, active compounds read low 1.04 | locus YIL125W, strain kgd1, active compounds read low 0.996 | locus YIR030C, strain dcg1, active compounds read low 1 | locus YJL092W, strain hpr5, active compounds read low 1.02 | locus YJL095W, strain BCK1 (second series), active compounds read low 1.03 | locus YJL095W, strain BCK1, active compounds read low 1.01 and 0.971 | locus YJL115W, strain asf1, active compounds read low 1.01 | locus YJL129C, strain trk1, active compounds read low 1.04 | locus YJL134W, strain LCB3, active compounds read low 1.01 | locus YJL154C, strain vps35, active compounds read low 1.01 | locus YJL164C, strain tpk1, active compounds read low 1.01 | locus YJL166W, strain qcr8, active compounds read low 1.01 | locus YJL168C, strain set2, active compounds read low 0.993 | locus YJL187C, strain SWE1 (second series), active compounds read low 1 | locus YJL187C, strain SWE1, active compounds read low 1.01 | locus YJR043C, strain POL32, active compounds read low 1.02 | locus YJR066W, strain TOR1, active compounds read low 0.931 | locus YKL009W, strain mrt4, active compounds read low 1.01 | locus YKL068W, active compounds read low 0.997 | locus YKL085W, strain MDH1 (second series), active compounds read low 1 | locus YKL085W, strain MDH1, active compounds read low 1 | locus YKL160W, strain elf1, active compounds read low 1.04 | locus YKR001C, strain vps1, active compounds read low 0.997 | locus YKR026C, strain gcn3, active compounds read low 1 | locus YKR091W, strain srl3, active compounds read low 1.01 | locus YLL001W, strain dnm1, active compounds read low 1.01 | locus YLL026W, active compounds read low 1.01 | locus YLL041C, strain sdh2, active compounds read low 1.03 | locus YLR027C, strain aat2, active compounds read low 1.02 | locus YLR039C, strain RIC1, active compounds read low 1.02 | locus YLR058C, strain SHM2, active compounds read low 0.996 | locus YLR102C, strain apc9, active compounds read low 0.995 | locus YLR113W, strain HOG1, active compounds read low 0.992 | locus YLR221C, strain rsa3, active compounds read low 0.985 | locus YLR258W, strain gsy2, active compounds read low 1.03 | locus YLR262C, strain YPT6 (second series), active compounds read low 1 | locus YLR262C, strain YPT6, active compounds read low 1.04 | locus YLR268W, strain sec22, active compounds read low 0.998 | locus YLR320W, strain mms22, active compounds read low 1 | locus YLR330W, strain CHS5, active compounds read low 1.01 | locus YLR342W, strain FKS1 (second series), active compounds read low 0.998 | locus YLR342W, strain FKS1, active compounds read low 1.02 | locus YLR357W, strain rsc2, active compounds read low 1.03 | locus YLR370C, strain arc18, active compounds read low 1.02 | locus YLR371W, strain rom2, active compounds read low 0.994 | locus YLR384C, strain iki3, active compounds read low 1.02 | locus YLR418C, strain cdc73, active compounds read low 0.994 | locus YML016C, strain PPZ1, active compounds read low 1 | locus YML032C, strain rad52, active compounds read low 1 | locus YML120C, strain ndi1, active compounds read low 1 | locus YML124C, strain tub3, active compounds read low 0.998 | locus YMR058W, strain fet3, active compounds read low 1.03 | locus YMR078C, strain ctf18, active compounds read low 1 | locus YMR125W, strain sto1, active compounds read low 1.03 | locus YMR129W, active compounds read low 1.02 | locus YMR205C, strain PFK2, active compounds read low 1.03 | locus YMR223W, strain ubp8, active compounds read low 0.98 | locus YMR231W, strain pep5, active compounds read low 1.02 | locus YMR307W, strain GAS1, active compounds read low 0.984 | locus YNL067W, strain RPL9B, active compounds read low 1.01 | locus YNL071W, strain lat1, active compounds read low 1 | locus YNL183C, strain NPR1, active compounds read low 0.954 | locus YNL209W, strain ssb2, active compounds read low 1.02 | locus YNL233W, strain BNI4, active compounds read low 1 | locus YNL248C, strain rpa49, active compounds read low 1.03 | locus YNL250W, strain rad50, active compounds read low 0.982 | locus YNL271C, strain bni1, active compounds read low 0.993 | locus YNL298W, strain CLA4, active compounds read low 0.995 | locus YNL307C, strain MCK1, active compounds read low 1 | locus YNL322C, strain KRE1 (second series), active compounds read low 1.04 | locus YNR049C, strain mso1, active compounds read low 1.02 | locus YNR052C, strain pop2, active compounds read low 0.996 | locus YOL012C, strain htz1 0.732 | locus YOL147C, strain pex11, active compounds read low 0.992 | locus YOR001W, strain rrp6, active compounds read low 0.986 | locus YOR061W, strain CKA2, active compounds read low 1.01 | locus YOR069W, strain VPS5, active compounds read low 1.01 | locus YOR070C, strain gyp1, active compounds read low 1.03 | locus YOR080W, strain dia2, active compounds read low 1.02 | locus YOR083W, strain WHI5, active compounds read low 1.05 | locus YOR106W, strain vam3, active compounds read low 1.05 | locus YOR136W, strain idh2, active compounds read low 0.994 | locus YOR144C, strain elg1, active compounds read low 0.997 | locus YOR184W, strain ser1, active compounds read low 1 | locus YOR231W, strain MKK1, active compounds read low 0.992 | locus YOR265W, strain rbl2, active compounds read low 1 | locus YOR270C, strain vph1, active compounds read low 1.03 | locus YOR290C, strain snf2, active compounds read low 1.06 | locus YOR316C, strain cot1, active compounds read low 0.995 | locus YPL051W, strain arl3, active compounds read low 1 | locus YPL055C, strain LGE1, active compounds read low 1 | locus YPL078C, strain atp4, active compounds read low 1.04 | locus YPL106C, strain sse1, active compounds read low 1.04 | locus YPL240C, strain hsp82, active compounds read low 1.01 | locus YPL241C, strain CIN2, active compounds read low 1.01 | locus YPL256C, strain CLN2, active compounds read low 0.968 | locus YPR119W, strain clb2, active compounds read low 0.999 | locus YPR141C, strain kar3, active compounds read low 1.01 | locus YPR163C, strain tif3, active compounds read low 1 | locus YPR167C, strain met16, active compounds read low 1 | strain wtn01, active compounds read low 0.997
